Results published in PubChem BioAssay AID624417 (National Center for Advancing Translational Sciences (NCATS), 2012).
Out of some 410,000 compounds screened, about 6,400 (1.6%) were called active. Where a call stands in place of a potency, no number is given. Another 20% or so got no clear call; they are omitted. Calls come from the whole dose curve; as a rule, active = well fitted inhibition curve with a large enough effect; inconclusive = small, poorly fitted or top-dose-only effect; inactive = no such curve, though single readings can be large or run the other way. Only a selection was taken, and actives are over-represented in it overall.

target: Glucagon-like peptide 1 receptor (Homo sapiens) (UniProt P43220); experiment: qHTS of GLP-1 Receptor Inverse Agonists (Inhibition Mode); conditions: HEK293 GLP-1R CRE-luciferase, luminescence, 24 h, GLP-1R form is constitutively active; series mostly up to 38.3 µM; note: nearly all actives have a fitted effect of over 55% in size
Text: The overall goal of this project was to develop a novel assay for discovering small molecule ligands for class B1 G protein-coupled receptors (GPCRs). Very few agonists (or inverse agonists in inhibition mode) with generally weak activity for this entire group of physiologically important receptors are known to date. To establish proof-of-principle that this critical bottleneck can be overcome with a suitable screening approach, our studies focused on the class B1 receptor for glucagon-like peptide-1 (GLP-1R), a potential therapeutic target for diabetes and neurodegenerative disease. The assay was developed using a cell-based functional readout. Toward this goal, stably transfected HEK293 cell clones were established that co-express (i) a cAMP-responsive luciferase reporter gene, and (ii) constitutively active GLP-1R that upon ligand interaction inhibit (inverse agonists) the luciferase activity. In addition, two control cell lines were developed: (i) one that express only the cAMP-responsive reporter gene to enable initial exclusion of GLP-1R independent effects of candidate probes; and (ii) one with the reported gene cloned with another constitutively active orphan receptor GPR119 to enable exclusion of GLP-1R independent inhibitor effects of candidate inverse agonists. To that end, this assay was optimized for 1536-well format and screened against the MLSMR. […] NIH Molecular Libraries Probe Production Network [MLPCN] NIH Chemical Genomics Center [NCGC] Grant: NS064851 PI Name: Martin Beinborn, Tufts Medical Center
Six ul of cell suspension (200 cells/uL in DMEM + 10% Nu serum + 1% pen-strep) is dispensed in a white solid 1536-well plate. The plates are incubated for 12 hours at 37 deg C at 5% CO2 followed by addition of 23 nL compounds. After 24 hr incubation at 37 deg C and 5% CO2, 3 uL of luciferase assay detection reagent is added. A luminescence read is obtained on the PerkinElmer Viewlux after 12 min incubation at room temperature.
Potency is the fitted concentration of half-maximal effect.

Chain of Glucagon-like peptide 1 receptor (Homo sapiens) (P43220 whole entry, looked up): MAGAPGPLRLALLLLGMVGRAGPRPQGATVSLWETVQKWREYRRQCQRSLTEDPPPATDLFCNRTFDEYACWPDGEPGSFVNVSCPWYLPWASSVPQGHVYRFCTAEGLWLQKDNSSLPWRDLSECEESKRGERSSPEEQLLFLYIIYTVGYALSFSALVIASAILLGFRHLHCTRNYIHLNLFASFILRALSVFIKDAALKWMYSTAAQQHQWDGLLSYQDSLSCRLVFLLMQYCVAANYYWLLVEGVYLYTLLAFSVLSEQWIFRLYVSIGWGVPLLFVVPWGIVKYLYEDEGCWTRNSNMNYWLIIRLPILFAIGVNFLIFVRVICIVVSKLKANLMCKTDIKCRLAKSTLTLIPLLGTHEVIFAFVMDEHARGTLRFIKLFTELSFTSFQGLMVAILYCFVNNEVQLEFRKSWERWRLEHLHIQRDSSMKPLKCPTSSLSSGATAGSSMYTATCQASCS

SMILES | Potency
CCc1ccccc1NC(=O)CCOc1ccccc1 | inactive
O=C(CSc1ccccc1)Nc1cc(Cl)ccc1Oc1ccccc1 | 11.2 µM (active)
COc1ccc(C(C)(C)C)cc1NC(=O)CN(C)C1=NS(=O)(=O)c2ccccc21 | inactive
CC(=O)c1ccc(NC(=O)CCc2nc(-c3ccc(C)cc3)no2)cc1 | inactive
COc1ccc(CN2C(=O)C(CC(=O)NCCCCc3ccccc3)CC(C(=O)N3CCOCC3)=C2C)cc1 (stereo not drawn) | inactive
CC(C)CC1C(=O)N(Cc2cn(Cc3ccco3)nn2)CCS(=O)(=O)N1Cc1ccc(-c2ccc(Cl)c(Cl)c2)cc1 (stereo not drawn) | 10 µM (active)
Cc1cc(Cl)ccc1NC(=O)Cc1ccc(NC(=O)N2CCCCc3ccccc32)cc1 | inactive
CCN(CC)S(=O)(=O)c1ccc(-c2cn3ccc(C)cc3n2)cc1 | inactive
O=C(CCc1ccccc1)NCc1ccc2c(c1)CCN2C(=O)c1ccccc1 | inactive
Cc1ccc(C)c(NC(=S)NNC(=S)Nc2ccc(C(C)C)cc2)c1 | 3.55 µM (active)
CCc1cccc(NC(=O)CSc2nccn2C)c1 | inactive
O=C(Nc1ccc(S(=O)(=O)Nc2nccs2)cc1)c1cc(-c2ccncc2)nc2ccccc12 | inactive
COc1ccc(NC(=O)C2=NNC(=O)CC2)cc1S(=O)(=O)N1CCCCC1 | inactive
COC(=O)C[C@@H]1C=C[C@@H](NS(=O)(=O)c2cccc(OC)c2)[C@@H](CO)O1 | inactive
O=C1CCC(C(=O)OCC(=O)Nc2ccc(OC(F)F)cc2)=NN1 | inactive
CCn1c(-c2cccnc2Cl)nc2cc(C)c(C)cc21 | inactive
COc1cccc(-c2cnc3c(NC(C)=O)cc(-c4cccc(NC(C)=O)c4)cn23)c1 | inactive
CCN(CC(=O)NCc1cccs1)S(=O)(=O)c1ccc(NC(C)=O)cc1 | inactive
Cc1cc(S(=O)(=O)Nc2ccc(C(=O)NCC(c3ccco3)N3CCCC3)cc2)ccc1F (stereo not drawn) | inactive
O=C(c1ccccc1)C(O)(CN1CCCCC1)c1ccccc1 (stereo not drawn) | inactive
Cc1ccccc1-c1nc(CS(=O)(=O)CC(=O)NC(C)c2ccccc2)c(C)o1 (stereo not drawn) | 4.47 µM (active)
CCCNC(=O)C1(C)CCCN(C(=O)c2cccc(OC(C)=O)c2C)C1 (stereo not drawn) | inactive
O=C(NC1CCCC1)C1c2ccccc2OCC(=O)N1CC(F)(F)F (stereo not drawn) | inactive
N#Cc1ccc(-c2ccc3nccn3c2)cc1 | inactive
C[C@@H]1CN([C@H](C)CO)C(=O)CCCn2cc(nn2)CO[C@H]1CN(C)S(C)(=O)=O | inactive

SMILES | Potency
CN1CCN(CCNC(=O)Nc2ccc([N+](=O)[O-])cc2)CC1 | inactive
COc1cccc(NC(=O)N2CCCC2C(=O)NC2CCCCC2)c1 (stereo not drawn) | inactive
COc1ccc(C(C)(NC(C)=O)c2nc(-c3ccc(S(C)(=O)=O)cc3)cs2)cc1 (stereo not drawn) | inactive
CN(Cc1ccccc1)C(=O)CCC1CCN(C(=O)c2ccco2)CC1 | inactive
COc1ccc(S(=O)(=O)N2CCC(C(=O)NCCC(=O)Nc3ccccc3OC)CC2)cc1 | inactive
CC(C)c1ccc(NC(=S)NNc2ccc(Cl)c(C(=O)O)c2)cc1 | inactive
COC(=O)c1ccc(NCC(=O)c2ccccc2)cc1 | inactive
Cc1ccc(C(=O)NCCNS(=O)(=O)c2ccccc2)cc1 | inactive
O=C1NC(Cc2ccccc2)c2nc3ccc(Br)cc3c(=O)n2-c2cc3ccccc3cc21 (stereo not drawn) | inactive
Cc1ccc(Nc2c(-c3ccc(Cl)cc3)nc3sccn23)c(C)c1 | 14.1 µM (active)
CCSc1nsc(NC(=O)Nc2ccccc2OC)n1 | 11.2 µM (active)
O=C1CCNCCN1[C@H](CO)Cc1ccccc1 | inactive
COc1ccc(NC(=O)c2sc(=O)n(Cc3ccc(S(=O)(=O)N(C)C)cc3)c2C)cc1 | inactive
O=C(NC(Nc1nc2ccc([N+](=O)[O-])cc2s1)(C(F)(F)F)C(F)(F)F)c1ccccc1 | inactive
C/C(=N/NC(=O)c1ccncc1)c1ccc2c(c1)OCO2 | inactive
CC1(C(=O)NS(=O)(=O)c2cccc(F)c2)CCN1C(=O)Cc1cc(F)ccc1F (stereo not drawn) | inactive
CCN(CC)S(=O)(=O)c1ccc(Cl)c(C(=O)NCCN2CCOCC2)c1 | inactive
COC(=O)[C@H]1[C@H]2C[C@H]3c4[nH]c5ccccc5c4CCN3C[C@@H]2CC[C@@H]1O | inactive
C=CCOC(=O)c1ccccc1C(=O)OCC=C | inactive
COc1ccc(CCNC(=O)C(=O)NCC2CCCN2S(=O)(=O)c2cccs2)cc1OC (stereo not drawn) | inactive
COC(=O)c1ccc2nc(-c3ccc(C)cc3)c(Cc3ccc(OC)cc3C)n2c1 | inactive
CNc1cnc(-c2cc(OC)c(OC)c(OC)c2)cn1 | inactive
CN(C)C1CN(Cc2cn(Cc3ccccc3)nn2)S(=O)(=O)C1 (stereo not drawn) | inactive
COc1ccc(CN(C)C(=S)Nc2ccc(Cl)cc2Cl)cc1 | 7.08 µM (active)
CC(C)c1cc(Cn2c3ccccc3c(=O)n2C(C)Cn2cc(C3CC3)nn2)on1 (stereo not drawn) | inactive

SMILES | Potency
Cc1ccc(S(=O)(=O)N2C[C@H]3C(=O)C[C@@H](c4cccc5ccccc45)N(S(=O)(=O)c4ccc(C)cc4)[C@H]3C[C@H]2c2ccc(Cl)cc2)cc1 | inactive
Cc1ccc(NC(=O)CCC(=O)N2CCC(c3ccccc3)=N2)cc1S(=O)(=O)N1CCCCC1 | inactive
CC1(C(=O)Nc2ccc3c(c2)OCCO3)CSCC(=O)N1CCOc1ccccc1 (stereo not drawn) | inactive
CCOc1ccc(S(=O)(=O)NCCC(=O)NNC(=O)c2ccc(F)cc2)cc1 | inactive
CCC1CCCCN1CCCNC(=O)C1CCC(Cn2c(=O)[nH]c3ccccc3c2=O)CC1 (stereo not drawn) | inactive
Cn1nc(-c2ccccc2)c(CO)c1Sc1ccccc1 | inactive
CCCn1c(C(O)c2cc(OC)ccc2OC)nc2ccccc21 (stereo not drawn) | inactive
Oc1ccccc1N1CCN(C(=S)NCc2ccccc2)CC1 | 11.2 µM (active)
Cc1cccc(C)c1-n1c(C)cc(/C=C2\C(=O)NN(c3ccccc3)C2=O)c1C | inactive
O=C(Nc1sc2c(c1C(=O)O)CCC2)c1ccccc1F | inactive
c1ccc(-c2nnc(N3CCOCC3)c3ccccc23)cc1 | inactive
Cc1cccc(-c2noc(-c3ccc(F)cc3)n2)c1 | inactive
CCC1(CC)Cc2ccccc2-c2nc(CCl)[nH]c(=O)c21 | inactive
O=C(COc1ccc(S(=O)(=O)N2CCCC2)cc1[N+](=O)[O-])N1CCCCC1 | inactive
CC(C)c1ccccc1OCC(O)CN(CC(O)COc1cccc2ccccc12)C(C)C (stereo not drawn) | 8.91 µM (active)
O=[N+]([O-])c1ccc(N2CCOCC2)cc1 | inactive
Cc1nnc(SC(C)C(=O)c2c[nH]c3ccccc23)n1C1CC1 (stereo not drawn) | inactive
COc1cccc2sc(N(CCCN(C)C)C(=O)C(c3ccccc3)c3ccccc3)nc12 | 5.62 µM (active)
COc1cc(C(C)=O)ccc1OC(=O)CN1C(=O)c2ccccc2C1=O | inactive
CCN(CC(=O)Nc1cc(Cl)ccc1C)C(=O)Cn1c(=O)cnc2ccccc21 | inactive
O=C(NCCCN1CCN(c2ccc(F)cc2)CC1)Nc1ccc([N+](=O)[O-])cc1 | 11.2 µM (active)
N#C/C(=C(/O)COC(=O)COc1ccc(Cl)cc1)c1nc2ccccc2[nH]1 | 10 µM (active)
COc1cc(C(=O)N2CCOC23CCN(Cc2ccccc2)CC3)cc(OC)c1OC | inactive
C/C(=N\NC(=O)C(N)=O)c1ccc2c(c1)OCCO2 | inactive
CCc1ccc(OCC(=O)NCC(c2ccc(Cl)cc2)N2CCCCC2)cc1 (stereo not drawn) | 8.91 µM (active)

SMILES | Potency
Cc1nc(NC(=O)c2ccc3c(c2)OCCO3)ccc1Br | inactive
CC(C)c1ccc(CC(=O)N2CCC2(C)C(=O)NS(=O)(=O)c2ccc(C(C)(C)C)cc2)cc1 (stereo not drawn) | inactive
Cc1ccc(C(C)C)cc1OCC(=O)Nc1ccccc1N1CCCC1 | 2.51 µM (active)
CC1(C(=O)NS(=O)(=O)Cc2cccc(Cl)c2)CCN1C(=O)Cc1ccccc1 (stereo not drawn) | inactive
O=C(O)C1=C(C(=O)O)C2CCC1C2 | inactive
Cc1ccc(S(=O)(=O)c2c(COC(=O)c3cccc(Cl)c3)c(-c3ccccc3)nn2C)cc1 | inactive
C[C@H](CO)N1C[C@H](C)[C@@H](CN(C)C(=O)c2cccc(F)c2)Oc2cc(-c3cncnc3)ccc2S1(=O)=O | inactive
COc1ccccc1-c1sc2ccccc2c1-c1ccc(C(C)=O)cc1 | 10 µM (active)
N=C(N)SCc1cccc2ccccc12 | 10 µM (active)
Cc1ccccc1OCC(=O)Nc1ccc(S(=O)(=O)N2CCOCC2)cc1 | inactive
Cc1ccc(CNC(=O)CN2CCN(Cc3ccc(Cl)cc3)C2=O)cc1 | 7.94 µM (active)
CCOC(=O)[C@]12CCC=C1N(Cc1ccccc1)C(=O)[C@H](CC(=O)N1CCCC1)C2 | inactive
CCCNC(=O)C1(C)CCCN(Cc2cccc(C(F)(F)F)c2)C1 (stereo not drawn) | inactive
COc1ccc(NC(=O)CCNC(=O)Cn2cnc3sc4c(c3c2=O)CCCC4)cc1OC | inactive
COc1cc2c(cc1O)C(SC)=NC(C)(C)C2 | 10 µM (active)
COc1cccc(-c2nc(CS(=O)(=O)CC(=O)N3CCN(c4cc(C)ccc4C)CC3)c(C)o2)c1 | 7.94 µM (active)
CC(C)n1cnc2c(Nc3cccc(Cl)c3)nc(N(CCO)CCCO)nc21 | 10 µM (active)
CC1CN(c2nc(Nc3ccccc3)nc(N)c2[N+](=O)[O-])CC(C)O1 (stereo not drawn) | inactive
COc1cc2c(=O)n(C)c3ccccc3c2cc1OC | inactive
Cc1cccc(NC(=S)N(CCN(C)C)C(C)c2ccco2)c1 (stereo not drawn) | inactive
CCOc1ccc(CCN2C(=O)C(=O)N([C@@H](Cc3ccc(O)cc3)CN3CCC[C@H]3CN3C(=O)C(=O)NC[C@@H]3CC(C)C)C[C@@H]2Cc2ccccc2)cc1 | inactive
CCOC(=O)C1=C(C)Nc2nc3ccccc3n2C1c1cccs1 (stereo not drawn) | inactive
O=C(OCc1cn([C@@H]2C[C@H](c3ccc(Cl)cc3)N(Cc3cccs3)C[C@H]2O)nn1)c1ccccc1 | inactive
